The nature of test [1]: TOX21_p53_BLA_p3_viability: Viability Assessment in the Tox21 HCT-116 p53 Agonism Beta-lactamase Assay, Phase 3 (AID 2283593).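 Also: cells exposed to compound for 16 h before reading.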 In a few lines: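 Cellular ATP was quantified by CellTiter-Glo luminescence, read after 30 min at room temperature. Beforehand, HCT116 cells (4000/well) received compound 5 h post-seeding, 217-fold diluted from DMSO, then incubated 16 h at 37C.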
In test [2] the target is Cellular tumor antigen p53 (Homo sapiens) (UniProt P04637). Nature of the test: TOX21_p53_BLA_p3_ratio: Tox21 HCT-116 p53 Agonism Beta-lactamase Assay, Ratio, Phase 3 (AID 2283596). In a few lines:
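HCT116 p53-bla cells (4000/well) given compound in DMSO (217-fold dilution) after 5 h, incubated 16 h at 37C. CCF4-AM substrate 2 h at room temperature; 460/530 nm emission ratio, gain fitted against DMSO.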

The nature of test [3]: TOX21_p53_BLA_p4_viability: Viability Assessment in the Tox21 HCT-116 p53 Agonism Beta-lactamase Assay, Phase 4 (AID 2283597).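 Also: hits lower the luminescence signal meaning cytotoxicity.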 The method in brief: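 Luminescent ATP readout (CellTiter-Glo, 30 min, room temperature) in the same wells as the p53 bla ratio. HCT116 cells were treated for 16 h at 37C with DMSO-dissolved compounds.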
For test [4], the target named is Cellular tumor antigen p53 (Homo sapiens) (UniProt P04637). Briefly: TOX21_p53_BLA_p5_ratio: Tox21 HCT-116 p53 Agonism Beta-lactamase Assay, Ratio, Phase 5 (AID 2283599). In a few lines:
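Beta-lactamase reporter ratio (blue 460 nm over green 530 nm, 405 nm excitation) after 2 h CCF4-AM loading, in HCT-116 cells exposed 16 h at 37 C to compounds pinned at 217-fold dilution. Increases relative to DMSO baseline scored.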

A short description of test [5]: TOX21_p53_BLA_p5_viability: Viability Assessment in the Tox21 HCT-116 p53 Agonism Beta-lactamase Assay, Phase 5 (AID 2283600). The method in brief: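 Seeded cells (4000/well) settle 5 h before compound addition. Plates then incubate 16 h at 37C, receive FRET substrate for 2 h, and finally CellTiter-Glo, with luminescence measured after a 30 min room-temperature incubation.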

For test [6], the target named is Cellular tumor antigen p53 (Homo sapiens) (UniProt P04637). Briefly: TOX21_p53_BLA_p4_ratio: Tox21 HCT-116 p53 Agonism Beta-lactamase Assay, Ratio, Phase 4 (AID 2283601). In a few lines:
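Signal is the blue/green (460nm/530nm) ratio of cleaved versus uncleaved CCF4-AM substrate, read after 2 h substrate loading. Cells were HCT116 carrying the p53-responsive beta-lactamase reporter, dosed 16 h at 37C, 5% CO2; CellTiter-Glo measured in parallel.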

Test [7] in a line: Tanguay_ZF_120hpf_MORT_legacy: (Legacy) Oregon State University Tanguay Lab 120 Hour Post-fertilization zebrafish Assay for Mortality (AID 2283633).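 As to AC50: fitted as increase in binary mortality versus DMSO negative control.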 In a few lines: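 Single dechorionated Tropical 5D embryos were held with test chemical (0.64% DMSO final) from 6 to 120 hpf at 28C under foil. Deaths at 24 or 120 hpf were recorded as binary calls, analysed for increase over DMSO controls.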

Test [8] can be described thus: Tanguay_ZF_120hpf_AXIS_legacy: (Legacy) Oregon State University Tanguay Lab 120 Hour Post-fertilization zebrafish Assay for Body Axis Malformation (AID 2283635).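 As to AC50: potency for an increased fraction of larvae scored with body axis malformation.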 The method in brief: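 Each dechorionated embryo was exposed alone from 6 hpf, with DMSO at 0.64% (vol/vol) and trimethyltin chloride 5 uM as positive control. Axis malformation was recorded at 120 hpf unless the embryo had died.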

Test [9] in a line: Tanguay_ZF_120hpf_EYE_legacy: (Legacy) Oregon State University Tanguay Lab 120 Hour Post-fertilization zebrafish Assay for Eye Malformation (AID 2283636). In a few lines: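 Read-out is binary presence or absence of eye malformation, scored by brightfield microscopy at 120 hpf. Single larvae were exposed from 6 hpf in embryo medium containing 0.64% DMSO, with DMSO as baseline.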

A short description of test [10]: Tanguay_ZF_120hpf_SNOU_legacy: (Legacy) Oregon State University Tanguay Lab 120 Hour Post-fertilization zebrafish Assay for Snout Malformation (AID 2283637). The method in brief:
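Snout malformation read as a yes/no call on brightfield images of 120 hpf larvae (Tropical 5D strain). Static exposure began at 6 hpf on dechorionated embryos in 0.64% DMSO, with gain of signal analysed versus DMSO controls.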

Test [11] can be described thus: Tanguay_ZF_120hpf_JAW_legacy: (Legacy) Oregon State University Tanguay Lab 120 Hour Post-fertilization zebrafish Assay for Jaw Malformation (AID 2283638).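 As to AC50: active means more embryos with jaw malformation than DMSO controls.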 The method in brief: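 Wild-type 5D embryos, chorion removed at 4 hpf, dosed singly from 6 hpf; 28C static, sealed, foil-covered, to 120 hpf. Endpoint: jaw defect yes/no (brightfield); mortality excludes scoring.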

Test [12] in a line: Tanguay_ZF_120hpf_OTIC_legacy: (Legacy) Oregon State University Tanguay Lab 120 Hour Post-fertilization zebrafish Assay for Otic Vesicle Malformation (AID 2283639). The method in brief:
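Tropical 5D wild-type zebrafish embryos were exposed statically in sealed, foil-covered plates at 28C until 120 hpf, with 0.64% (vol/vol) DMSO final. Otic vesicle malformation was scored present/absent by brightfield microscopy, with DMSO as baseline.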

Test [13] can be described thus: Tanguay_ZF_120hpf_PE_legacy: (Legacy) Oregon State University Tanguay Lab 120 Hour Post-fertilization zebrafish Assay for Pericardial Edema (AID 2283640). In a few lines:
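Zebrafish larvae are exposed from early development to 120 hpf at 28C, with 0.64% DMSO final. Each surviving larva receives a yes/no pericardial edema call by brightfield imaging, analysed relative to the DMSO baseline.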

Test [14] can be described thus: Tanguay_ZF_120hpf_BRAI_legacy: (Legacy) Oregon State University Tanguay Lab 120 Hour Post-fertilization zebrafish Assay for Brain Malformation (AID 2283641). In a few lines: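 Static exposure of staged wild-type embryos until 120 hpf, kept at 28C with light excluded and final DMSO of 0.64% (vol/vol). Presence or absence of brain malformation was noted under brightfield; mortality precluded scoring.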

Test [15] can be described thus: Tanguay_ZF_120hpf_PFIN_legacy: (Legacy) Oregon State University Tanguay Lab 120 Hour Post-fertilization zebrafish Assay for Pectoral Fin Malformation (AID 2283648).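 Also: each larva judged yes or no for fin defect by brightfield with dead larvae skipped.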 In a few lines:
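5D WT zebrafish; pronase dechorionation 4 hpf; 1 embryo/well at 6 hpf; static exposure to 120 hpf, 28C, sealed, foil-covered; final DMSO 0.64% v/v; 5 uM trimethyltin chloride positive control; fin defect scored yes/no.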

Test [16] in a line: Tanguay_ZF_120hpf_CFIN_legacy: (Legacy) Oregon State University Tanguay Lab 120 Hour Post-fertilization zebrafish Assay for Caudal Fin Malformation (AID 2283649). The method in brief: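 Single dechorionated 5D wild-type embryos are dosed at 6 hpf (final DMSO 0.64%) and held statically at 28C. Caudal fin malformation is recorded as present or absent at 120 hpf under brightfield, excluding dead embryos.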

Test [17] is described as follows: Tanguay_ZF_120hpf_PIG_legacy: (Legacy) Oregon State University Tanguay Lab 120 Hour Post-fertilization zebrafish Assay for Pigmentation Malformation (AID 2283650). In a few lines: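 Pronase dechorionation at 4 hpf; embryos plated at 6 hpf, one per well; static exposure, sealed and foil-covered, 28C, to 120 hpf; pigmentation read by brightfield, binary; DMSO 0.64% baseline, 5uM trimethyltin chloride positive control.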

Test [18] in a line: Tanguay_ZF_120hpf_SOMI_legacy: (Legacy) Oregon State University Tanguay Lab 120 Hour Post-fertilization zebrafish Assay for Somite Malformation (AID 2283647). The method in brief: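 Somitogenesis defects are recorded as binary calls in whole larvae at 120 hpf after continuous static chemical exposure starting at 6 hpf in dechorionated 5D embryos. DMSO serves as negative control and baseline.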

Test [19] is described as follows: Tanguay_ZF_120hpf_CIRC_legacy: (Legacy) Oregon State University Tanguay Lab 120 Hour Post-fertilization zebrafish Assay for Circulatory Malformation (AID 2283651). In a few lines:
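Tropical 5D wild-type embryos, dechorionated with pronase at 4 hpf, were placed singly in wells at 6 hpf and exposed statically at 28C to 120 hpf (0.64% DMSO final). Circulatory malformation was scored present/absent by brightfield microscopy.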

Test [20] is described as follows: Tanguay_ZF_120hpf_YSE_legacy: (Legacy) Oregon State University Tanguay Lab 120 Hour Post-fertilization zebrafish Assay for Yolk Sac Edema (AID 2283634). In a few lines:
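Single dechorionated embryos were held in sealed plates at 28C with test chemical (0.64% DMSO final) from 6 hpf until 120 hpf. Edema of the yolk sac was then recorded as a binary endpoint; non-mortality endpoints were skipped for dead embryos.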

The results in this text go back to PubChem BioAssay (EPA / NIEHS).

Each structure is given as a SMILES string. Where “and” joins values, the source holds several entries; their conditions need not be identical. Equal values may be shown once. Records with an inconclusive call do not appear. The source holds several records for some structures; these can differ, active in one and inactive in another. Calls of active or inactive are those of the source. The calls were made as follows: active = hit-call score of the fitted dose curve at least 0.9, where 1 is the maximum; inconclusive = response in the unintended direction; inactive = score below 0.9.

Chain of Cellular tumor antigen p53 (Homo sapiens) (P04637 whole entry, looked up): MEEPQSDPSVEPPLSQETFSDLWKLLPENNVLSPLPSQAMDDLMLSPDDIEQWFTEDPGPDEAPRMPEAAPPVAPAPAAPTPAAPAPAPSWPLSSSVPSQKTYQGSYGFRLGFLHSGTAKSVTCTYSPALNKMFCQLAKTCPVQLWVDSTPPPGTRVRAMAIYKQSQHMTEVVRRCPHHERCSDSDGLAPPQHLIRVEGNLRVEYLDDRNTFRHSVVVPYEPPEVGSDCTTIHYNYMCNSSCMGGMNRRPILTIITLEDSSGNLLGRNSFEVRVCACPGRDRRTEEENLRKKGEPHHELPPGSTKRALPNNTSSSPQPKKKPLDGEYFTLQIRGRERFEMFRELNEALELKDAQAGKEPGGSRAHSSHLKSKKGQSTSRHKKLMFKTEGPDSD

For `O=CCCCC=O`, the AC50 in test [1] was 83.5 µM (active) and 84.6 µM (active); in test [2], 69.9 µM (active) and 37 µM (active). For the same compound, the outcome in test [1], in [3], in [4], in test [5], in test [6] and in test [7] was inactive. Moreover, the result in [8], in test [9], in test [10], in test [11], in test [12] and in test [13] was inactive. Also, the call in [14], in [15], in test [16] and in test [17] was inactive.
On to `Oc1ccccc1`, for which the compound was classed as inactive in test [1], in test [2], in test [3], in [4], in test [5] and in [6]. In addition, the call in test [7], in test [8], in test [9], in test [10], in test [11] and in test [12] was inactive. For the same compound, the call in test [13], in test [14], in [18], in test [15] and in [17] was inactive.
Regarding `O=C(O)Cc1cc(I)c(Oc2ccc(O)c(I)c2)c(I)c1`, the AC50 is 15.9 µM (active) in [1]; 1.64 µM (active) and 8.48 µM (active) in [2]; 19 µM (active) and 5.82 µM (active) in test [3]; 1.95 µM (active) and 16.7 µM (active) in [4]; 21.8 µM (active) in [5]; 3.33 µM (active) and 5.61 µM (active) in test [6]. The AC50 in [8] is 0.0871 µM (active); in test [10], 0.0814 µM (active); in test [11] it was 0.089 µM (active); in test [17], 0.177 µM (active). Besides, the compound was called inactive in [1], in test [5], in test [7], in test [9], in [12] and in test [13]. Moreover, the outcome in [14], in test [15], in test [16] and in [19] was inactive.
In the case of `CCN(Cc1cccnc1)C(=O)c1cccc(Cl)c1[C@]1(C)C(=O)N(Cc2ccc(OC)cc2OC)c2ccc(Cl)cc21`, the call in test [1], in [3], in [5], in [20], in test [8] and in test [10] was inactive. The outcome in [11], in test [12], in test [14], in [15], in test [16] and in [17] was inactive. The AC50 is 40.9 µM (active) in [2], 52.1 µM (active) in [4], 44.5 µM (active) in [6] and 6.06 µM (active) in [7].
As for `CO[C@H]1/C=C/O[C@@]2(C)Oc3c(C)c(O)c4c(O)c(c(/C=N/N5CCN(C)CC5)c(O)c4c3C2=O)NC(=O)/C(C)=C\C=C\[C@H](C)[C@H](O)[C@@H](C)[C@@H](O)[C@@H](C)[C@H](OC(C)=O)[C@@H]1C`, the result in [1], in test [2], in test [3], in test [4], in test [5] and in test [6] was inactive. Further, the result in test [7], in [20], in [8], in [9], in test [10] and in test [11] was inactive. The compound was classed as inactive in test [12], in test [15], in test [16], in test [17] and in [19].
For the compound `OCCO`, the result in [1], in [2], in [3], in test [4], in [5] and in test [6] was inactive. The outcome in [7], in [8], in [9], in test [10], in [11] and in test [14] was inactive. The compound was classed as inactive in [15], in test [16], in test [17] and in test [19].

Broadly, the AC50 is the concentration at which the activity in the assay is half-maximal.
